Laboratory results reported in PubChem BioAssay AID1851 (National Center for Advancing Translational Sciences (NCATS), 2009).
The campaign covered roughly 16,000 compounds. About 2,600 (16%) were called active. Another 20% or so got no clear call; they are omitted. Not all results are given here. A number with no mark means an inactive call. Calls come from the whole dose curve; as a rule, active = well fitted curve in the direction sought with a large enough effect; inconclusive = small, poorly fitted or top-dose-only effect, or effect the other way; inactive = no such curve, though single readings can be large or run the other way.

Each molecule was assayed against Cytochrome P450 2D6 (Homo sapiens) (UniProt P10635) (assay: Cytochrome panel assay with activity outcomes). Conditions: recombinant CYP, pro-luciferin dealkylation, luminescence, p450-cyp2d6; series mostly up to 57.1 µM.
Chain of Cytochrome P450 2D6 (Homo sapiens) (P10635 whole entry, looked up): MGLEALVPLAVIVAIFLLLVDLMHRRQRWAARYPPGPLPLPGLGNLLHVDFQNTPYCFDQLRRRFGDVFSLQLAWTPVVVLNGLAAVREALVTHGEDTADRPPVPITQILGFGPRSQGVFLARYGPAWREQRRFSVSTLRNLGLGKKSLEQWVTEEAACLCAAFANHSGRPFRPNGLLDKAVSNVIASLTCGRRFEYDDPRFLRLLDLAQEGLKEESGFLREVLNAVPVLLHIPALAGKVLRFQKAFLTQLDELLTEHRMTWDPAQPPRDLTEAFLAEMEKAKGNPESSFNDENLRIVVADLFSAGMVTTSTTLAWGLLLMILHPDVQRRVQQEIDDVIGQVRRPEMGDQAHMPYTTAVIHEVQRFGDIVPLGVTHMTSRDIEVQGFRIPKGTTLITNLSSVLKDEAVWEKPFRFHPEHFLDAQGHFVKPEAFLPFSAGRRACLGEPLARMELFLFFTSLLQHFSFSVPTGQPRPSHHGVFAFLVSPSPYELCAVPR
% is set by controls: 0 for no effect and ±100 for the full control effect.

| SMILES | AC50 | activity, negative = inhibition |
| --- | --- | --- |
| O=C(O)c1ccccc1N/N=C\c1ccnc2ccccc12 | inactive |  |
| NCCNC(=O)c1ncsc1-c1cccc(F)c1 | inactive |  |
| O=C(CSc1ccc(Cl)cc1)Nc1ccc(N2CCN(C(=O)c3ccc(Cl)cc3)CC2)cc1 | inactive |  |
| CC(=O)N1CCC2(CCCN(c3ccccc3)C2)CC1 | inactive |  |
| O=C(c1cccc(C(F)(F)F)c1)N1CCC(O)(CS(=O)(=O)Cc2ccccc2)CC1 | inactive |  |
| Cc1ccccc1-c1nc(N(C)C)c2ccccc2n1 | 12.6 µM (active) |  |
| O=C(O)C[C@H](Cc1ccc2c(c1)OCO2)C(=O)O |  | -3.42% [at 11.4 µM] |
| Cc1ccccc1-c1cc(C(=O)n2cccn2)c2cc(Cl)ccc2n1 | inactive |  |
| CN(C)C(=O)c1ccc(-c2cncnc2NCc2cccnc2)cc1 | inactive |  |
| COC(=O)Cn1cc(/C=N/NC(=O)c2ccc(C#N)cc2F)c2ccccc21 | inactive |  |
| CC(Sc1nc(-c2ccccc2)cc(C(F)(F)F)n1)C(=O)N1CCCCC1 (stereo not drawn) | inactive |  |
| CCOc1cc(CNCCO)cc(Br)c1OCc1ccccc1Cl | 4.47 µM (active) |  |
| CC(=O)OC1CCC(OC(C)=O)c2c1n([O-])c(C)c(C)[n+]2=O (stereo not drawn) | inactive |  |
| COC(=O)c1[nH]c2cc(OC)ccc2c1NC(=O)CCN1CCSCC1 | inactive |  |
| C=CCN1CCc2cc(O)c(O)cc2[C@H](c2ccccc2)C1 | 0.398 µM (active) |  |
| COc1cc2c(cc1OC)/C(=C/C(=O)N1CCOCC1)NC(C)(C)C2 | 2.82 µM (active) |  |
| OC[C@@H](O)CN1CCN(c2ccccc2)CC1 |  | -10.7% [at 25.6 µM] |
| O=C(Nc1ccc(Cl)cc1C(F)(F)F)c1ccc(Cl)cc1 | 0.282 µM (active) |  |
| COc1ccc(OC)c2[nH]c(=O)c(CCNC(=O)C3CCCCC3)cc12 | inactive |  |
| O=C(N/N=C/c1ccc(Cl)cc1Cl)Nc1ccccc1 | inactive |  |
| Cc1ccccc1OC/C(O)=C(\C#N)c1nc2ccccc2[nH]1 | inactive |  |
| O=C(Oc1ccccc1)N1CCC2(CC1)CCN(c1ccccn1)CC2 | inactive |  |
| CN(C)c1ncc2nc(-c3cccs3)c(=O)n(Cc3cccs3)c2n1 | inactive |  |
| CCOC(=O)c1c(C)nc2c(c1-c1ccccc1)C(=O)CC(C)(C)C2 | inactive |  |
| O=C(O)CCC(=O)CCC(=O)c1ccccc1 | inactive |  |

| SMILES | AC50 | activity, negative = inhibition |
| --- | --- | --- |
| CCCc1nnc(NC(=O)CN2C(=O)C3C4C=CC(C4)C3C2=O)s1 (stereo not drawn) | inactive |  |
| O=C1[C@H]2[C@H]3[C@H](O)[C@H](O)C/C(=N/OC[C@@H](O)COCc4ccco4)[C@@H]3CC[C@@H]2C(=O)N1C1CCCCC1 |  | 7.51% [at 11.4 µM] |
| CC1=NN(c2ccccc2)C(=O)[C@@H]1N=Nc1ccc(S(N)(=O)=O)cc1 |  | 8.14% [at 11.4 µM] |
| O=C(c1cccs1)N1CCN(C(=O)C(c2ccccc2)c2ccccc2)CC1 | 10 µM (active) |  |
| COc1ccc(COC(=O)N/N=C2/C[C@@H](O)[C@@H](O)[C@@H]3[C@@H]4C(=O)N([C@@H](C)c5ccccc5)C(=O)[C@H]4CC[C@@H]23)cc1 |  | -8.23% [at 11.4 µM] |
| CCS(=O)(=O)c1ccc2c(c1)N(S(C)(=O)=O)CC(C(=O)NCCOC)O2 (stereo not drawn) | inactive |  |
| CCCCNN |  | -18.7% [at 11.4 µM] |
| Nc1ccc2c3c(cccc13)C(=O)NC2=O | inactive |  |
| COc1cccc(/C=N/NC(=O)CO/N=C(\C)c2cccs2)c1OC | inactive |  |
| CCN(CC)CC#CCC(C)(c1ccccc1)c1ccccc1 | 0.891 µM (active) |  |
| Cc1ccc(/C=N/NC(=O)CSc2nc3nc(C)cc(C)n3n2)cc1 | inactive |  |
| CCN1CCN(C(=S)c2ccc(Br)cc2)CC1 | 1 µM (active) |  |
| Cc1nn(CC(=O)NCc2ccccc2)c(C)c1[N+](=O)[O-] | inactive |  |
| COc1ccccc1-c1cncnc1NCCc1cnc[nH]1 | 10 µM (active) |  |
| Clc1ccc(-c2csc(N3CCC(c4ccccc4)C3)n2)cc1 (stereo not drawn) | inactive |  |
| COc1cc(/C=C\c2ccc(OC)cc2OC)cc(OC)c1 | inactive |  |
| O=C(c1cnc(N2CCN(c3ncccn3)CC2)c2ccccc12)N1CCN(c2ccccn2)CC1 | 11.2 µM (active) |  |
| Cc1nc2ccccc2nc1SCC(=O)N1CCC(C)CC1 | inactive |  |
| CCOC(=O)COc1c(OC)cc(Cl)cc1C1Nc2ccccc2C(=O)N1c1cccc(C)c1 (stereo not drawn) | inactive |  |
| CN(C)C(=O)c1ccc(-c2nccc(NCc3cccnc3)n2)cc1 | inactive |  |
| COCCNc1cc(-c2ccccc2C(F)(F)F)ncn1 | inactive |  |
| Cn1c(SC2CCCCC2=O)nnc1-c1ccncc1 (stereo not drawn) | inactive |  |
| Cc1cccc(Nc2cc(Cl)nc(SCC(=O)O)n2)c1C | 3.16 µM (active) |  |
| O=C(Cn1cnc([N+](=O)[O-])n1)N/N=C/c1ccccc1O | inactive |  |
| c1ccc(Cc2nnc(Sc3ccccc3)c3ccccc23)cc1 | inactive |  |

| SMILES | AC50 | activity, negative = inhibition |
| --- | --- | --- |
| CO[C@@H]1COC(=O)[C@@H](CCSC)NC(=O)C/C=C\[C@@H](C)COC(=O)[C@H](C)NC(=O)C/C=C\[C@H]1C |  | 6.23% [at 11.4 µM] |
| C#CCCCO/N=C1/C[C@@H](O)[C@@H](O)[C@@H]2[C@@H]3C(=O)N(C4CCCCC4)C(=O)[C@H]3CC[C@@H]12 |  | 13% [at 11.4 µM] |
| CCCCN(C)CCCNC(=O)CS(=O)Cc1nc(-c2ccc(OC)c(OC)c2)oc1C (stereo not drawn) | 11.2 µM (active) |  |
| O=c1cnc2cnc(N3CCOCC3)nc2n1CCc1ccccc1 | inactive |  |
| COc1ccccc1-c1nc(N2CCN(C)CC2)c2ccccc2n1 | inactive |  |
| CCNC(=O)CSc1nnc(C2CC2)n1-c1ccccc1 | inactive |  |
| Cc1cc2c(c(=O)o1)[C@@H](O)[C@H]1O[C@@H]1C2=O |  | 3.46% [at 11.4 µM] |
| CN(C)/C(CN1CCN(C=O)CC1)=C1\N=C(c2ccccc2)OC1=O | inactive |  |
| CN1CCN(C(=O)c2ccc(COc3ccc(C(C)(C)C)cc3)o2)CC1 | 4.47 µM (active) |  |
| COc1cccc(/C=N/NC(=O)c2nc(-c3ccccc3)cc(-c3ccccc3)n2)c1 | inactive |  |
| COc1cc(NC(=S)Nc2ccc(S(=O)(=O)N3CCOCC3)cc2)cc(OC)c1OC | inactive |  |
| O=C(CCCCC(=O)Nc1c(I)cc(I)c(C(=O)O)c1I)Nc1c(I)cc(I)c(C(=O)O)c1I | inactive |  |
| CC(=O)Nc1ccc(NC(=O)C/C(C)=N/NC(=O)C(=O)N2CCCC2)cc1 | inactive |  |
| COc1ccc(C(=O)Oc2cc(/C=N/NS(=O)(=O)c3ccc(C)cc3)ccc2OC)cc1 | inactive |  |
| CCc1cc2c(nc1CC)CCN(CC/C(C)=N/OC[C@@H](C)[C@H](OCc1ccccc1)C(C)C)C2 |  | -10.6% [at 11.4 µM] |
| N=C1CCC[C@@H]1C(=S)SCCC(N)=O |  | 0.37% [at 11.4 µM] |
| Cn1nc(-c2ccccc2)c(C(=O)Nc2ccc(Cl)cc2)c1Cl | inactive |  |
| O=C1[C@H]2[C@H]3[C@H](O)[C@H](O)C/C(=N/OC[C@@H](O)COCc4ccco4)[C@@H]3CC[C@@H]2C(=O)N1Cc1ccc2c(c1)OCO2 |  | 0.398% [at 11.4 µM] |
| COCCNC(=O)COc1ccc(Oc2ccccc2)cc1 | inactive |  |
| O=C1/C(=N\O)Cc2ccccc21 | inactive |  |
| COC(=O)c1cc(-c2ccccc2)sc1NC(=O)CN1C(=O)c2ccccc2C1=O | inactive |  |
| COc1ccc2nc(N3CCCC(C(=O)NCCCN4CCN(C)CC4)C3)sc2c1 (stereo not drawn) | 11.2 µM (active) |  |
| O=S(=O)(c1ccccc1)N1CCCC1c1nc2ccccc2s1 (stereo not drawn) | inactive |  |
| COCCNC(=O)COc1ccc(OCCNC[C@@H](O)COc2ccccc2)cc1 | 5.01 µM (active) |  |
| COC(=O)N1CCC[C@@]2(CCN(C(=O)Nc3ccc(OC)cc3)C2)C1 | inactive |  |

| SMILES | AC50 | activity, negative = inhibition |
| --- | --- | --- |
| N#C/C(=C\c1ccc(N2CCCC2)c([N+](=O)[O-])c1)c1nc2ccccc2[nH]1 | 0.631 µM (active) |  |
| Cc1ccc(C)c(NC(=S)N(CCc2nc3cc(C)c(C)cc3[nH]2)Cc2cccnc2)c1 | 1 µM (active) |  |
| COCCCNC(=O)Cn1nc(-c2ccccc2OC)ccc1=O | inactive |  |
| CON1C(=O)C(=O)N(OC)C2CCCCC21 (stereo not drawn) | inactive |  |
| COc1cc(NC(=O)c2ccccc2)c(OC)cc1NC(=O)CN1CCN(c2ccccn2)CC1 | inactive |  |
| O=C(O)/C(=C\c1ccccc1)c1ccccc1 |  | -2.29% [at 11.4 µM] |
| Cc1cc(Nc2ccc(Cl)cc2)nc(N)n1 | inactive |  |
| Cc1ccc(C)c(S(=O)(=O)NC(CC(C)C)C(=O)O)c1 (stereo not drawn) | inactive |  |
| C=CC1=C[C@@H](O)C2OC2C12OCCCO2 (stereo partly drawn) |  | -1.06% [at 11.4 µM] |
| Cc1ccc(OCC(=O)Nc2ccc(Cl)cc2)c(-n2nc3ccccc3n2)c1 | inactive |  |
| C=CCSc1ccsc1C(=O)O | inactive |  |
| CN1CCN(c2ncc3nc(-c4cccs4)c(=O)n(CCc4ccccc4)c3n2)CC1 | inactive |  |
| N#CCCn1c(=O)c(CCc2ccccc2)nc2cnc(Oc3ccccc3)nc21 | inactive |  |
| Cc1cnc(CNc2ncncc2-c2c(C)noc2C)cn1 | inactive |  |
| Cc1ccc(CNC(=O)C2CC(c3ccccc3[N+](=O)[O-])=NO2)cc1 (stereo not drawn) | inactive |  |
| Cc1ccc(C(=O)NC(=S)Nc2ccc3c(c2)OCCO3)c(C)c1 | inactive |  |
| CC1(C)Cc2c(C#N)c(SCc3ccccc3)nc(N3CCOCC3)c2CO1 | inactive |  |
| Cc1ccnc(NS(=O)(=O)c2ccc(N=[N+]=[N-])cc2)n1 |  | 10.7% [at 11.4 µM] |
| Cc1noc(C)c1C(=O)N1CCC2(CC1)CN(c1ncccn1)C2 | inactive |  |
| CC[N+](CC)(CC)CC | inactive |  |
| Oc1cc(O)cc(/C=C\c2ccc(O)c(O)c2)c1 | inactive |  |
| COc1ccc(CCNC(=O)COc2ccc(S(=O)(=O)NC3CCCCC3)cc2Cl)cc1 | 15.8 µM (active) |  |
| O=C(O)[C@@H](O)[C@@H](O)[C@@H](O)[C@@H](O)C(=O)O (tested in a mixture with another compound) | inactive |  |
